In PubChem BioAssay (NCI):
Compounds without any hit were thinned out: in the full panel of roughly 79,000, 15% have a hit. Unmarked numbers belong to inactive results. The source made the active and inactive calls. No stated cut-off is given here; in the data, active means growth inhibition above about 70%; inactive means the rest.

Experiments:
[1] = NCI Yeast Anticancer Drug Screen. Data for the rad50 strain (AID 155);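 further: 0% = growth of vehicle-only cultures of the same strain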; conditions: S. cerevisiae rad50 strain growth inhibition; at 50.0 µM; hits give high values
In short: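 Cells are treated with compound, grown, and their growth is then scored against vehicle-only cultures of the same repair-deficient yeast strain.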

[2] = NCI Yeast Anticancer Drug Screen. Data for the mec2-1 strain (AID 157); conditions: S. cerevisiae mec2-1 strain, at 50.0 µM, hits give high values
In short: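 Strain: mec2-1 (DNA repair/cell cycle alteration). Compound exposure, then growth measured; inhibition expressed relative to vehicle.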

[3] = NCI Yeast Anticancer Drug Screen. Data for the sgs1 mgt1 strain (AID 161);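 further: 0% = growth of cultures given vehicle only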; conditions: S. cerevisiae sgs1 mgt1 strain, at 50.0 µM, hits give high values
In short: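 Read-out: growth inhibition vs vehicle controls. Cells: mutant yeast strain deficient in DNA damage repair.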

[4] = NCI Yeast Anticancer Drug Screen. Data for the cln2 rad14 strain (AID 165);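 further: 0% = growth equal to vehicle treated cultures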; conditions: S. cerevisiae cln2 rad14 strain, at 50.0 µM, hits give high values
In short: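 Compounds are applied to the cln2 rad14 yeast strain, and growth is then compared with that of vehicle-treated cultures to give inhibition.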

[5] = NCI Yeast Anticancer Drug Screen. Data for the bub3 strain (AID 167); conditions: S. cerevisiae bub3 mutant strain, at 50.0 µM, hits give high values
In short: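 Part of a panel of yeast mutants defective in DNA damage repair or cell cycle regulation. Each strain is grown with compound, and inhibition is calculated relative to solvent-treated cultures.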

[6] = NCI Yeast Anticancer Drug Screen. Data for the mlh1 rad18 strain (AID 175); conditions: S. cerevisiae mlh1 rad18 strain growth inhibition; at 50.0 µM; hits give high values
In short: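 Read-out is yeast growth inhibition, calculated against vehicle-only controls. The compound was applied to a strain engineered with DNA damage repair alterations.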

Structure (SMILES) | growth inhibition [1] | growth inhibition [2] | growth inhibition [3] | growth inhibition [4] | growth inhibition [5] | growth inhibition [6]
COC1CCC2(C)C3CCC4C(=CCC5C(C)(C)C(OC(C)=O)CCC45C)CC3(C)CCC2C1(C)C (stereo unspecified) | 13.1% | -19.4% | -8.35% | -20.8% | 0.1% | 0.2%
CC1CCCN(N=Nc2ccc(Br)cc2-c2nc(N)c3cc(Br)ccc3n2)C1 (stereo unspecified) | 99.2% (active) | 99.2% (active) | 99.5% (active) | 98.2% (active) | 99% (active) | 99% (active)
CCc1nc(N)nc(C(=O)NCCNC(=O)c2nc(N)nc(CC)c2C)c1C | -38.1% | -14.2% | -11.6% | -16.7% | -13.4% | -45.5%
O=C1c2ccccc2-c2cc(Br)c(NC(=O)C3CCCCC3C(=O)O)cc21 (stereo unspecified) | 0.2% | 3.55% | 20.6% | 25.8% | -1.2% | 3.6%
O=C(CCN1CCCC1)c1ccc2ccccc2c1 | 32.6% | 49.3% | 65.9% | 43.6% | 59.4% | 21.6%
Cc1cc(C(F)(F)F)cc(-n2nc(NS(=O)(=O)c3cc(C)c(Cl)cc3S)nc2N)n1 | 13.1% | 10.1% | 15.4% | -2.9% | 4.5% | 33.5%
CC(=O)NNc1nc(C)c(C(/C=C/c2ccc([N+](=O)[O-])cc2)=N/N)s1 | 22.4% | 9.2% | 3.85% | 17.4% | -0.4% | -12.4%
COC(=O)CCC(CCC(=O)OC)([N+](=O)[O-])[N+](=O)[O-] | 0.4% | -1.95% | 4.5% | -55.6% | 10.7% | 3.3%
NC(=O)CCC(N)=O | 22.6% | 5.75% | 5.25% | -5.4% | 17.1% | 1.45%
Nc1ccc(CP(=O)(O)O)cc1 | -8.4% | 14.8% | -3.65% | -8.1% | 16.1% | 24.9%
C#CCN | 9.25% | 2% | 2.8% | 3.75% | 8.05% | -12.7%
COc1cc(OC)c(C2c3cc4c(cc3OC(N3CCCC3)C2C)OCO4)c(OC)c1 (stereo unspecified) | 17.1% | -11.8% | 2.45% | 18% | -5.1% | -1.4%
CCCCCCCCCCCCCCCCc1c(C)nc(N(C)C)oc1=O | 18.8% | 23% | -4.4% | 8.2% | 21.1% | 2.25%
CS(=O)(=O)OC1COC(c2ccccc2)OC1C1OC(c2ccccc2)OCC1OS(C)(=O)=O (stereo unspecified) | -26.7% | -3.85% | -31.9% | -4% | -0.9% | -7.25%
Clc1nc(N2CCOCC2)c2[nH]cnc2n1 | -5.9% | 5.7% | 3.9% | -6.1% | 8.8% | 6.25%
CCCCCCCc1ccc(N=Cc2ccc(OCCC)cc2)cc1 | 98.8% (active) | 99.3% (active) | 98.9% (active) | 99% (active) | 97.7% (active) | 99.2% (active)
CCCCCCCCCCCCCCCCCC(=O)N1C(=O)c2ccccc2C1=O | 22.6% | 2.35% | 6.75% | -8.85% | -2.65% | 29.9%
CCOc1ccccc1NC(=O)Nc1ccccc1Cl | -0.1% | -2.15% | 23.1% | -18.3% | 7.5% | 21.3%
C[N+](C)(C)CC(=O)N/N=C(\C(=O)Nc1ccc(Cl)cc1)C1C(=O)N(c2ccccc2)N=C1N (stereo unspecified) | -15.4% | 1.25% | -14.8% | -13.8% | -6.95% | 17.6%
O=C(O)CSc1nc2cc(Cl)c(Cl)cc2[nH]1 | -9.75% | -6.75% | 1.35% | -10.4% | 13.1% | -7.55%
CC(C)(C)SC1C(O)C(CO)OC1n1ccc(Nc2ccccc2)nc1=O (stereo unspecified) | -17.9% | 10.8% | -24.6% | -15.8% | 1.55% | 4.65%

Structure (SMILES) | growth inhibition [1] | growth inhibition [2] | growth inhibition [3] | growth inhibition [4] | growth inhibition [5] | growth inhibition [6]
COC(=O)CC1(C(=O)OC)Nc2ccccc2C(=O)O1 (stereo unspecified) | 2.65% | 21.7% | 18.8% | -11.1% | -11.1% | 2.9%
N#Cc1sc2c(c1OC(=O)c1ccccc1)c(=O)n(-c1ccccc1)c(=S)n2-c1ccccc1 | -2.65% | 10.8% | 3.45% | -12.4% | -5.95% | 18%
Cc1cc(O)c(C(C)C)cc1N=Cc1ccccc1O | -38.4% | -23.6% | -58.2% | -29.7% | -21.6% | -5.8%
c1ccc(CNCCCNCCCCNCCCNCc2ccccc2)cc1 | 7.75% | -5.5% | 9.4% | -10.3% | 17.8% | 7.45%
CC1CN(C(=O)OCC23COC4(C)CCC(C)(OC2)N34)CC(C)O1 (stereo unspecified) | 2.6% | -18% | 6.9% | 13.4% | -0.7% | 5.75%
CC(=O)[CH-]C(=O)c1ccccc1.CC(=O)[CH-]C(=O)c1ccccc1.CC(C)CCCC(C)[C@H]1CCC2[C@@H]3CC=C4C[C@@H]([O-])CC[C@]4(C)C3CC[C@@]21C.CC[O-].[Ti+4] (stereo partly specified) | 11.2% | 0.05% | 10.2% | -33.9% | 23.2% | 3.85%
Oc1c(CNCc2ccccc2)cc(CNCc2ccccc2)c(O)c1CNCc1ccccc1 | 5.3% | 8.85% | -4.8% | 3.2% | 17.3% | -14.8%
Oc1ccccc1C=NCCCN=Cc1ccccc1O | 12.4% | 0.25% | 36.5% | 15.5% | 48.8% | 21.5%
CCCCCCCCCCCCCCCC/C(=C\c1ccc2ccccc2c1)[N+](=O)[O-] | -29.2% | -10.7% | -24.6% | -38.3% | -1.75% | -10%
CC(=O)OC1CC(c2ccccc2)=NO1 (stereo unspecified) | -12.8% | -21.5% | -8.6% | -21.9% | -10.8% | -12.4%
CC(C)NC(=O)Nc1ccccc1Cl | -4.45% | -8.9% | 6.9% | -28.8% | -11.8% | -0.7%
CCOC(=O)C(NC(=O)c1ccccc1)(C(=O)OCC)c1ccccn1 | 8.55% | -13.5% | 9.65% | 18.8% | 9.6% | 22.6%
O=C(O)CNC(=O)C(Cc1ccccc1)NC(=O)CNC(=O)C(CSC(c1ccccc1)c1ccccc1)NC(=O)C(CSC(c1ccccc1)(c1ccccc1)c1ccccc1)NC(=O)OCc1ccccc1 (stereo unspecified) | -0.75% | 27% | 23.4% | -17.2% | -9.55% | 44.1%
CC(O)CN1CCN(CCN(CC(C)O)CC(C)O)CC1 (stereo unspecified) | -16.1% | -24.2% | -3.7% | -2% | -9.4% | -19.6%
Cc1ccc(C(=N)c2ccccc2Cc2ccccc2)cc1 | -14.4% | -10.7% | -12.8% | 2.75% | 3.9% | -20.3%
COc1ccc(N)c(C(=O)CCNC(C)=O)c1 | -23.2% | -9.7% | -21.2% | -7.05% | -26.6% | -25.4%
CCC1=C(C)/C(=C/c2[nH]c(C)cc2C)N=C1C | 5.5% | 0.95% | 3.65% | -54.6% | 0.25% | 12.2%
O=C1/C(=C/c2ccco2)N=C2Sc3c(nc[nH]c3=O)N12 | 2.4% | -19.2% | 6.55% | -3.65% | 9.5% | 16.6%
N#C/C(=C\C=C\c1ccccc1)C(N)=O | -57.8% | -27.6% | -27.4% | -7.45% | -51.5% | -49.8%
Cc1nc2ccccc2c(=O)n1NC(=O)c1ccccn1 | -6.6% | -10% | -11.6% | -1.05% | -5.55% | -8.25%
